Many of the other results were omitted from the sample, so hits are more common in it than they were.
RVFV N-RNA inh – RVFV nucleocapsid-RNA interaction inhibition; P21700; RVFV N-RNA binding, fluorescence polarization; active compounds read low; % bound, % (concentration not given with the values); hit rate 0.1% among 20,000; AID 651828; in the data active means % bound below about 75%
Target sequence (P21700 whole entry, looked up): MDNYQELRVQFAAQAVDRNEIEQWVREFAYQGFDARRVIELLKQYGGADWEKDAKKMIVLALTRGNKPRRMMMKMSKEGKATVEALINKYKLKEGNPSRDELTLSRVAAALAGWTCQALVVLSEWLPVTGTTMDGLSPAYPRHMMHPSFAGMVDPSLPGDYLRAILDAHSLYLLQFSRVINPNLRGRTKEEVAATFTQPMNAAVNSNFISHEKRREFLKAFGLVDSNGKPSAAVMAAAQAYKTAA
Numbers stand for hits; – = inactive; ! = not confirmed by another sample.

SMILES	RVFV N-RNA inh
Fc1c(F)c(F)c(OC(c2ccccc2)C(F)(F)F)c(F)c1F (stereo not drawn)	–
CC1CCN(Cc2c(F)cccc2F)CC1	–
COC(CNS(=O)(=O)c1cn(C)c(=O)n(C)c1=O)OC	–
COc1ccc2nc(NNC(=O)c3ccccc3)sc2c1	–
Cc1cc(C)nc(SCC(=O)NC2=NN=C(c3ccccc3)CS2)n1	–
NNc1nc2c(c(=O)[nH]1)C1(CCCCC1)Cc1ccccc1-2	–
O=C(CSc1ncn[nH]1)Nc1ccc(N2CCOCC2)cc1	–
Cc1ccc(C=Nc2cccc(C#N)c2)s1	–
CNC(=O)Cc1cc(=O)[nH]c(=O)[nH]1	–
Cc1cn2c(nc3c2c(=O)n(C)c(=O)n3C)o1	–
C=CCOc1cccc(-c2nc(-c3ccccn3)no2)c1	–
CC1(C)OC(=O)C(=CNNc2ccc(C(F)(F)F)cc2)C(=O)O1	–
CN(c1ccc(C(=O)NC2CCCCC2)cc1)S(C)(=O)=O	–
CC(C)=NNC(=S)Nc1ccc(Cl)cc1	–
CC(C)c1ccc(/C=N/NC(N)=S)cc1	–
O=C(CSc1nc2sc3c(c2c(=O)n1Cc1ccco1)CCC3)Nc1nccs1	–
COc1ccc2c(c1)c1c3c(c4c5ccccc5n(C)c4c1n2CC(O)CN(C)C)C(=O)NC3=O (stereo not drawn)	–
Cc1c(Cl)c(C(F)(F)F)nn1CCCNC(=O)C1CCCC1	–
CC(=O)N1N=C(c2cccs2)CC1c1c(C)coc1C (stereo not drawn)	–
CC(C)CC(=O)Nc1cc(Cl)ccc1Cl	–
CC1CCN(CCCC(=O)c2ccc(F)cc2)CC1	–
O=C(O)CSc1nnc2n1-c1ccc(Cl)cc1NN2	55.9
Cc1nc2ccccc2c(=O)n1-c1cccc(NC(=O)C2CC2)c1	–
CCN(CC)c1ccc(C(=O)c2ccccc2C)cc1	–
CN(C)Cc1c(O)ccc2c1O/C(=C\c1ccccc1)C2=O	48.4
SMILES	RVFV N-RNA inh
Cc1ccc(-n2nc3c(c2NC(=O)c2ccccc2)CSC3)cc1	–
Cc1ccc(/C(O)=C2\C(=O)C(=O)N3c4ccccc4OC(=O)C23O)cc1 (stereo not drawn)	–
Cc1cccc(NC(=O)c2cc3ccc(O)cc3oc2=O)c1	–
CCSc1nnc(-c2ccccc2)n1-c1ccccc1	–
CCCCN(C(=O)c1ccccc1)c1ccccc1	–
COc1ccc2c(c1)O/C(=C\c1cccc(OC(=O)N3CCOCC3)c1)C2=O	–
N#Cc1c(N(S(=O)(=O)c2ccccc2)S(=O)(=O)c2ccccc2)sc2c1CCCC2	–
CNC(=O)COc1coc(CN2CCc3ccccc32)cc1=O	–
C#CCN1C(=O)S/C(=C/c2cc(CC=C)c(O)c(OC)c2)C1=O	–
CCN(CC)c1nc(N2CCOCC2)nc(N2CCOCC2)n1	–
CCCCc1cc(=O)oc2c(CN(C)C)c(O)ccc12	–
C#CCN1C(=O)S/C(=C/c2ccc3c(c2)OCO3)C1=O	–
CC1CN(S(=O)(=O)c2ccc(NC(=O)C(C)Oc3ccc(F)cc3)cc2)CC(C)O1 (stereo not drawn)	–
CC1=C(C(N)=O)C(c2ccccc2)n2ncnc2N1 (stereo not drawn)	–
OCC(O)CN=Cc1c(O)[nH]c2ccccc12 (stereo not drawn)	–
COc1cc(C#N)ccc1OCC(N)=O	–
CCNC(=S)Nc1ccc(C)cc1	–
CC[C@@]1(O)C(=O)OCc2c1cc1n(c2=O)Cc2cc3c(CN(C)C)c(O)ccc3nc2-1	43.7
CC1=C(C(N)=O)C(c2ccccc2F)NC(=O)N1 (stereo not drawn)	–
CCc1c(C)c2ccc(O)c(CN(C)C)c2oc1=O	–
O=C1NC(Cc2ccc(O)cc2)C(=O)N1C12CC3CC(CC(C3)C1)C2 (stereo not drawn)	–
CON1C(=O)c2ccccc2C1=O	–
C=CCOc1cccc(C(=O)NCCOC)c1	–
Cc1ccc(C(=O)Nc2ccc(S(=O)(=O)O)c3cc(S(=O)(=O)O)cc(S(=O)(=O)O)c23)cc1NC(=O)c1cccc(NC(=O)Nc2cccc(C(=O)Nc3cc(C(=O)Nc4ccc(S(=O)(=O)O)c5cc(S(=O)(=O)O)cc(S(=O)(=O)O)c45)ccc3C)c2)c1	6.7!
CC(Cc1ccccc1)NC(=O)c1ccccc1 (stereo not drawn)	–
SMILES	RVFV N-RNA inh
CC1=CC2=C(C1=O)C(C(C)C)C(C#N)=C(N)S2 (stereo not drawn)	–
Cc1cccc(C)c1OCCCCN1CC(C)OC(C)C1 (stereo not drawn)	–
Cc1cc(=O)n2ccccc2n1	–
CCOc1ccc(C=NC2=C(C#N)CCC2)cc1OC	–
COc1ccc(-c2nnc3sc(CN4CCCCC4)cn23)cc1	–
CCn1c(C(C)NC=O)nc2ccccc21 (stereo not drawn)	–
CC(=O)Nc1c(C#N)c(C)n(-c2ccccc2)c1C(=O)c1ccccc1	–
CC(=O)NC(Nc1ccc(S(N)(=O)=O)cc1)(C(F)(F)F)C(F)(F)F	–
O=C1/C(=C/c2ccccc2)Oc2c1ccc(O)c2CN1CCOCC1	52.9
COC(=O)C1=C(C)NC(=S)NC1/C=C/c1ccccc1 (stereo not drawn)	–
COc1ccc(-c2cccc(NC(=O)c3ccccc3)c2)nn1	–
Cc1noc(C)c1C(=O)O/N=C(\N)c1ccc(OC(F)(F)F)cc1	–
COc1ccccc1OCCNC(=O)c1ccc(-n2cnnc2)cc1Cl	–
Cc1onc(-c2c(Cl)cccc2Cl)c1NC(=O)N1CCOCC1	–
CC[C@]1(O)C[C@H]2CN(CCc3c([nH]c4ccccc34)[C@@](C(=O)OC)(c3cc4c(cc3OC)N(C)[C@H]3[C@@](O)(C(N)=O)[C@H](O)[C@]5(CC)C=CCN6CC[C@]43[C@@H]65)C2)C1	–
CCCCC1(C)OC(=O)C(=Cc2ccc(O)cc2)C(=O)O1 (stereo not drawn)	–
CC(=O)Oc1ccccc1C(=O)Nc1ccc(OC(F)F)cc1	–
CC1(C)Cn2c(nnc2-c2ccccc2)S1	–
CC1=C(C(N)=O)C(/C=C/c2ccccc2)n2ncnc2N1 (stereo not drawn)	28.6
COc1cccc(/C=N/NC(=O)c2cccc(Cl)c2)c1O	–
O=C(COc1ccc2oc(-c3ccco3)cc(=O)c2c1)NCc1ccccc1	–
NC(=O)CSc1nc2ccc(Cl)cc2[nH]1	–

Compound activity: PubChem, ICCB-Longwood Screening Facility, Harvard Medical School
